Screening data (PubChem)
MITF act – increases MITF-driven TRPM1 promoter luciferase signal. SK-MEL-5 TRPM1-promoter luciferase, 24 h; % of positive control, neutral wells = 0. activation, % at 12.5 µM. hit rate 0.75% among 300,000. AID 588334;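 active means mean activation of at least 80% with every replicate also reaching 80%; inconclusive means mean reaches 80% but some replicate falls short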;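 further: 0% = neutral control wells and 100% = parthenolide positive control wells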
esBAF inh – SWI/SNF esBAF complex inhibition; hit rate 2% among 350,000; mouse ES cells, Bmi1-luciferase knock-in reporter, 24 h; 100% = twice the neutral-well signal; reporter increase, % at 12.5 µM; AID 602393; in the data active means activation above about 40%; inconclusive means no clear call, values can overlap the other calls;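 further: 0% = median of the plate's neutral control wells and 100% = double that signal; a rise in the Bmi1 reporter signal indicates esBAF inhibition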
Wnt act – activators of Wnt/beta-catenin signaling | Wnt/beta-catenin reporter cell assay, activator, plate reader | hit rate 1.2% among 300,000 | activation, % at 9.35 µM; in the data active means activation above about 30%, passing the limit was not always enough; inconclusive means no clear call, values can overlap the other calls;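 further: 0% = neutral control wells and 100% = positive control wells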
AF4-AF9 inh – inhibitors of human MLL-AF4/AF9 interaction; P42568; hit rate 0.47% among 350,000; AlphaScreen, biotin-AF4 peptide binding to FLAG-AF9; inhibition, % at 10 µM;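 active means every replicate reaching a set inhibition limit, whatever the replicate mean, cut at about 25% in these data; inconclusive means mean inhibition reaches that limit but some replicates miss it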;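 further: 0% = plate neutral control median and 100% = total signal loss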
FGF22 binding – binders of recombinant human FGF22 by thermal shift | Q9HCT0 | SYPRO orange fluorescence; percent of sucrose octasulfate shift, DMSO zero | activity (Tm shift, normalised), % at 9.99 µM | hit rate 1.5% among 340,000 | AID 651658;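 active means mean Tm shift, scaled 0 neutral to 100 positive control, at about 1.3% or above, every replicate too, limit read from the data; inconclusive means no clear call, values can overlap the other calls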
Target sequence (Q9HCT0 whole entry, looked up): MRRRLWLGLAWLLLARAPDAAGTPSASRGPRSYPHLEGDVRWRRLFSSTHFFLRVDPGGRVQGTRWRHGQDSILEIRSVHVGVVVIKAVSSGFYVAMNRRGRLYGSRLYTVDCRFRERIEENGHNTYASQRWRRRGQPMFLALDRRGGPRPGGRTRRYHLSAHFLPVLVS
SMARCA2 act – increases SMARCA2 function in MMTV reporter cells | MG213 cells, MMTV-luciferase reporter, dexamethasone, overnight | activation, % at 9.1 µM | hit rate 1% among 370,000 | AID 652017; in the data active means activation above about 7.8%;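 further: 0% = vehicle wells and 100% = reference activator wells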
The depositor's hits bear a star. In the library only some 4.3% were active in any assay of this set; here they are far more common.

Screening CCC(=O)Oc1ccc(-c2cnc3ccccc3n2)cc1 returned MITF act 50.3, esBAF inh 29.7, Wnt act 28.3, AF4-AF9 inh -44.9 and SMARCA2 act 3.9.
O=C(O)[C@H]1[C@H](CO)[C@H]2Cn3c(ccc(-c4cncnc4)c3=O)[C@H]2N1C(=O)C1CCCCC1 was read as esBAF inh 1.9, AF4-AF9 inh -1.3 and FGF22 binding -0.1.
Screening COc1ccc(-c2ccc3c(c2)O[C@@H](CN(C)C(C)=O)[C@H](C)CN([C@@H](C)CO)S3(=O)=O)cc1 returned esBAF inh -0.1, AF4-AF9 inh -0.7 and FGF22 binding -0.1.
For COc1ccc(N=C2C(=S)N(c3ccc(OC)cc3)C(=NS(=O)(=O)c3ccccc3)N2c2ccccc2)cc1 the results were MITF act 8.8, Wnt act 68.3*, AF4-AF9 inh 1.1, FGF22 binding -0.3 and SMARCA2 act 5.1.
Cc1cc(C)n(CC(=O)O)c(=O)c1[N+](=O)[O-] was read as MITF act -0.4, Wnt act 35.3*, AF4-AF9 inh -2.1, FGF22 binding 0.4 and SMARCA2 act -1.9.
For Cc1noc(NS(=O)(=O)c2ccc(NC(=O)c3ccc(Cl)c(S(=O)(=O)N(C)c4ccccc4)c3)cc2)c1C the results were MITF act -0.7, Wnt act -0.2, AF4-AF9 inh 1.8, FGF22 binding 0.3 and SMARCA2 act -1.8.
Cc1ccc(-c2ccc(/C=N/NC(N)=S)o2)cc1 was read as Wnt act 58.0*, AF4-AF9 inh 8.9, FGF22 binding 0.0 and SMARCA2 act 6.4.
Screening COc1ccccc1-c1cnc2c(c1)C(=O)N([C@H](C)CO)C[C@H](C)[C@@H](CN(C)C(=O)CN(C)C)O2 returned esBAF inh 1.5, AF4-AF9 inh -1.2 and FGF22 binding -0.1.
For Cc1ccc(S(=O)(=O)Nc2cccc3c2O[C@H](CN(C)CC2CC2)[C@H](C)CN([C@H](C)CO)C3=O)cc1 the results were esBAF inh -2.5, AF4-AF9 inh 0.1 and FGF22 binding -0.2.
`CCCNC(=O)C[C@@H]1CC[C@@H]2[C@H](COc3ccc(NC(=O)c4cccs4)cc3C(=O)N2C)O1` gave esBAF inh -1.9, AF4-AF9 inh 0.5 and FGF22 binding 0.2.
O=C1N=C(N2CCCCC2)SC1=C1CCCCC1 was read as MITF act 46.7, esBAF inh 75.4* and SMARCA2 act -2.3.
Screening COc1ccc(C(=O)Nc2ccc3nc(C)c(C)nc3c2)cc1 returned MITF act 35.7, esBAF inh 62.4*, Wnt act 8.0, AF4-AF9 inh -0.1, FGF22 binding 0.3 and SMARCA2 act -0.7.
Screening Cc1cccc(NC(=O)CCCSc2nc3ccccc3[nH]2)c1 returned MITF act -24.3, Wnt act -3.8, AF4-AF9 inh 0.8, FGF22 binding 42.9* and SMARCA2 act 0.1.
`CCCC12CN3CCN(CC(C3)/C1=N\NC(=O)c1ccccc1N)C2` gave MITF act -3.7, Wnt act 37.3* and SMARCA2 act 3.0.
For Cc1ccc(NC(=O)COC(=O)Cn2nc(-c3ccc(F)cc3)oc2=O)cc1C the results were MITF act -12.1, Wnt act -3.1, AF4-AF9 inh 2.8, FGF22 binding 43.5* and SMARCA2 act 5.6.
For Cc1noc(C)c1NC(=O)N(C)C[C@@H]1Oc2ccc(NC(=O)Cc3ccccc3)cc2C(=O)N([C@@H](C)CO)C[C@@H]1C the results were esBAF inh -0.8, AF4-AF9 inh 0.5 and FGF22 binding 0.3.
For Cc1cccc(NC(=S)NNC(=O)c2ccc(O)cc2O)c1C the results were MITF act 2.2, esBAF inh 11.6, Wnt act -0.7, AF4-AF9 inh 0.1, FGF22 binding 2.3* and SMARCA2 act -1.0.
For CCc1ccc(/C=C2\SC(=S)N(CCCC(=O)N3CCN(C)CC3)C2=O)cc1 the results were esBAF inh -32.8, Wnt act -6.1, AF4-AF9 inh 33.4*, FGF22 binding -0.4 and SMARCA2 act -13.1.
`Cc1ccc(OC(=O)Nc2ccccc2)cc1` gave MITF act inconclusive, esBAF inh 50.4*, Wnt act 22.7, AF4-AF9 inh -11.6, FGF22 binding -0.2 and SMARCA2 act 0.7.
Screening C/C(=N\NC(=O)c1ccco1)c1ccc(NC(=O)c2cccs2)cc1 returned MITF act 31.9, Wnt act 39.3* and SMARCA2 act 3.8.
Screening C[C@H]1CN([C@@H](C)CO)C(=O)c2cccc(NC(=O)C3CCCCC3)c2O[C@@H]1CN(C)C(=O)Nc1cccc2ccccc12 returned esBAF inh 3.8, AF4-AF9 inh 0.8 and FGF22 binding 0.0.
Screening C[C@@H]1CCCCO[C@@H](CN(C)S(=O)(=O)c2cn(C)cn2)[C@@H](C)CN([C@H](C)CO)C(=O)c2cc(NS(C)(=O)=O)ccc2O1 returned esBAF inh 2.0, AF4-AF9 inh -14.3 and FGF22 binding 0.6.
`CCOC(=O)CSc1cc(C)nc2ccc(OC)cc12` gave MITF act -5.0, Wnt act -3.2, AF4-AF9 inh 1.9, FGF22 binding 43.3* and SMARCA2 act -1.0.
COc1ccc(NC(=O)N(C)C[C@@H]2Oc3c(NS(=O)(=O)c4cn(C)cn4)cccc3C(=O)N([C@@H](C)CO)C[C@@H]2C)cc1 was read as esBAF inh 0.7, AF4-AF9 inh -4.6 and FGF22 binding -0.4.
Screening COc1ccc(-c2noc(-c3csc([C@@H]4C[C@H](O)[C@@H](CO)O4)n3)n2)cc1OC returned esBAF inh 37.3, Wnt act 13.2, AF4-AF9 inh -3.3, FGF22 binding -0.1 and SMARCA2 act 4.1.
Cc1onc(-c2ccc3c(c2)OCO3)c1-c1ccc2[nH]ccc2c1 was read as MITF act -23.0, esBAF inh 9.1, Wnt act -3.8, AF4-AF9 inh 1.7, FGF22 binding 0.0 and SMARCA2 act -0.5.
Screening Cc1nnc(NC(=O)CSc2nnc(CC(=O)Nc3ccccc3F)n2C)s1 returned MITF act 4.4, esBAF inh -1.7, Wnt act -1.7, AF4-AF9 inh 53.4*, FGF22 binding 0.8 and SMARCA2 act -0.6.
Screening CCCn1nnnc1NCc1ccc(SC)cc1 returned esBAF inh -8.9, Wnt act -1.0, AF4-AF9 inh 0.0, FGF22 binding -0.2 and SMARCA2 act -2.6.
For O=C(C1=C(O)C(=O)N(CCc2ccccc2)C1c1ccncc1)c1cc2ccccc2o1 (stereo unspecified) the results were MITF act 2.1, Wnt act 0.8, AF4-AF9 inh -2.4, FGF22 binding 0.3 and SMARCA2 act 2.0.
Cc1noc(C)c1NC(=O)Nc1ccc2c(c1)C(=O)N([C@@H](C)CO)C[C@@H](C)[C@H](CN(C)Cc1ccc(C(=O)O)cc1)OCCCC[C@H](C)O2 was read as esBAF inh -0.2 and FGF22 binding -0.4.
`CN=c1scc(-c2cccs2)n1/N=C/c1ccc(O)c(O)c1O` gave MITF act -1.3, Wnt act 3.2, AF4-AF9 inh 39.5*, FGF22 binding 43.0* and SMARCA2 act -1.1.
Screening Cc1nn(-c2nc3ccccc3s2)c(N)c1Sc1ccc(F)cc1 returned MITF act 34.4, esBAF inh 88.6* and SMARCA2 act 5.6.
